# Assay results as given in PubChem BioAssay AID652264 (National Center for Advancing Translational Sciences (NCATS), 2013).
# Calls of active or inactive are those of the source.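 How the source made its calls: active means compounds blocking cell cycle progression with a potency of 5000 nM or lower; inconclusive means potency above 5000 nM but under 10000 nM; inactive means the rest.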
# Assay: qHTS for Inhibitors of Ubiquitin-specific Protease USP2a Using CHOP2 as the Reporter: Cell Cycle
# Details: HCT116 cell cycle arrest, propidium iodide DNA content, 16 h
# Text: Homeostasis of cellular proteins is maintained through a combination of synthesis and degradation. The pathway that accounts for the majority of protein degradation is the ubiquitin-proteasomal pathway. Ubiquitin (Ub) is highly conserved in all cells and the generation of a multi-Ub chain typically targets proteins for degradation by the proteasome. However, ubiquitination is highly reversible and dynamic. Deubiquitination, the reverse process, is catalyzed through the action of enzymes referred to as isopeptidases or deubiquitinating enzymes (DUBs). This group of enzymes is collectively responsible for maintaining adequate pools of free ubiquitin and regulating the ubiquitination status of cellular proteins. The class of DUBs referred to as the ubiquitin-specific proteases (USP) family functions endoproteolytically to cleave Ub chains from a wide range of protein substrates. […] Cells in G2 have twice the fluorescence as cells in G1, and the Acumen allows the cells to be binned by their individual fluorescence properties. Therefore, in the presence of an active USP2 inhibitor the fluorescence of a cell would be lower since it would not progress from G1 to S and then G2. […]
# HCT116 cells at 600 cells/well were plated in 96-well plates and allowed to adhere overnight (37C, […]). […] Intensity of the DNA stain per cell was quantified using the Acumen plate reader. […]
row,SMILES,Potency
1,Cc1ccc(S(=O)(=O)Nc2cc(C(F)(F)F)ccc2C(=O)Nc2nc(-c3ccccc3)cs2)cc1,2 µM (active)
